Screening data as filed in PubChem.
Compounds with a hit are over-represented: about 5.9% of the library has one in this group of screens.
rCAG binder-1: molecules binding r(CAG) RNA repeats | r(CAG) RNA repeat, TO-PRO-1 dye displacement fluorescence | AID 651821 | actives 1.3% (n = 370,000) | inhibition, % at 3 µM;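 active = inhibition above the plate cutoff, the mean of all test compounds on that plate plus 3 SD, cut at about 35% in these data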;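 also: 0% = DMSO alone and 100% = 100 µM mitoxantrone as full dye displacement; higher means more dye released from RNA so lower well fluorescence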
Rtt109 Vps75: blocks Candida albicans Rtt109/Vps75 acetyltransferase activity; Q5AAJ8; purified Rtt109/Vps75, ThioGlo CoA-SH fluorescence, 4 h; inhibition, % at 34.9 µM; actives 0.16% (n = 330,000); AID 540336;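 active = inhibition of at least 50% in every replicate; inconclusive = best replicate reaches 50% inhibition but some replicates fall short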
PRMT1 inh: inhibitors of human PRMT1; Q99873; recombinant PRMT1, activity-based probe fluorescence polarization; inhibition, % at 2.79 µM; actives 1.3% (n = 370,000);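 active = inhibition above about 21% made by adding two undisclosed values, limit read from the data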
ALR H2O2 inh: human ALR oxidase inhibition via reduced H2O2; AID 485317; inhibition, % (no concentration beside the values); actives 3.8% (n = 290,000); purified ALR, DTT oxidation, H2O2 HRP-luminol luminescence; P55789;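 active = mean replicate inhibition above about 79%, with every replicate also reaching it, limit read from the data; inconclusive = only one of the two criteria met; inactive = mean below limit and not every replicate reaching it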
ABHD5-PLIN5 inh: blocks binding of human ABHD5 to perilipin-5; Q00G26+Q8WTS1; Split G. princeps luciferase complementation, luminescence, 4 h; inhibition, % at 4 µM; actives 0.78% (n = 360,000); AID 602281;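 active = inhibition above the mean inhibition across every tested compound plus 3 SD, cut at about 22% in these data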;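 also: 0% = DMSO only wells and the 100% control is not disclosed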
Target sequence (Q00G26 whole entry, looked up): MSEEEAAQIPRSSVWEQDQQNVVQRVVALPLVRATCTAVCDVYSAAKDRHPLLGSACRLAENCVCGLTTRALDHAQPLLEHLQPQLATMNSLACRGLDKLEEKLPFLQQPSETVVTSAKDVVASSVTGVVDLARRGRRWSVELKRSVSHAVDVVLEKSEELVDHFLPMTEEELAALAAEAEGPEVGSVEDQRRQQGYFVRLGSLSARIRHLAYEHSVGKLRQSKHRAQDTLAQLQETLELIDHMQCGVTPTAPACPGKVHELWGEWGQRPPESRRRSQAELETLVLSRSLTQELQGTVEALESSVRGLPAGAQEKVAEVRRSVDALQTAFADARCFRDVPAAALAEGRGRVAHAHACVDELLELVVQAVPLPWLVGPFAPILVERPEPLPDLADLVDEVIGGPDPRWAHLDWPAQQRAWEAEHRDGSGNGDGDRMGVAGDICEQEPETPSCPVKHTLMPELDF
Target sequence (Q8WTS1 whole entry, looked up): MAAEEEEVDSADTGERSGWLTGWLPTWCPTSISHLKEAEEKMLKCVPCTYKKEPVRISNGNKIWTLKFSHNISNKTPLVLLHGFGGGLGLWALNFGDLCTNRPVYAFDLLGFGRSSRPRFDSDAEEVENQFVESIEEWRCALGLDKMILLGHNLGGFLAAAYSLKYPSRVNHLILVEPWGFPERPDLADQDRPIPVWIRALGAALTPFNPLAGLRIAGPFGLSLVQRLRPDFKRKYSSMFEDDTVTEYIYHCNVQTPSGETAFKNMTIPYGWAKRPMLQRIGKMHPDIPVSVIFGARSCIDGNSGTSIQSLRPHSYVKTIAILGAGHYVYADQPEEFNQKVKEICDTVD
LANA-H2A inh: blocks KSHV LANA binding to histone H2A/H2B. Q9QR71. cell-free LANA-H2A/H2B peptide, fluorescence polarization. inhibition, % (concentration not given with the values). actives 0.6% (n = 320,000). AID 2629; in the data active = inhibition mostly above about 10%, no sharp cut-off; inactive = mostly below about 6.7%
rCAG binder conf: r(CAG) RNA repeat binding, confirmation; actives 70% (n = 4,300); shares compounds with rCAG binder-1; TO-PRO-1 dye displacement fluorescence; inhibition, % at 3 µM;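 active = inhibition above a per-plate cutoff, the mean inhibition of sample wells plus 3 SD, cut at about 35% in these data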;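 also: loss of TO-PRO-1 fluorescence as compound displaces dye from 1x1 AA loop RNA; 0% = DMSO only wells and 100% = 100 µM mitoxantrone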
DNA CAG counter: disrupts DNA CAG TO-PRO-1 complex, flagging rCAG hits. shares compounds with rCAG binder-1. d(CAG) DNA oligo TO-PRO-1 dye displacement, fluorescence. inhibition, % at 3 µM. actives 94% (n = 4,300);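 active = inhibition above its plate's cutoff, the mean test-well inhibition plus 3 SD, cut at about 4.8% in these data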;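 also: 0% = DNA dye mix with DMSO and 100% = 100 µM mitoxantrone; hits displace the dye from DNA and so lower well fluorescence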
dCAG dye DR: DNA CAG dye complex inhibition, dose response counter-screen; shares compounds with rCAG binder-1; DNA CAG/GTC duplex TO-PRO-1 dye displacement fluorescence; IC50, µM; actives 20% (n = 250); in the data active = IC50 below about 10 µM
dCAG DNA bind: DNA CAG dye complex inhibition, late stage dose response; shares compounds with rCAG binder-1; d(CAG) DNA duplex TO-PRO-1 dye displacement, fluorescence; IC50, µM; AID 720649; actives 80% (n = 30)
rCAG binder-2: molecules binding r(CAG) RNA repeats, late stage dose response; IC50, µM; actives 100% (n = 30); shares compounds with rCAG binder-1; AID 720651; r(CAG) RNA TO-PRO-1 dye displacement, fluorescence
The depositor's hits bear a star. Unless noted, no rule for the calls is given here.

Results for c1ccc(Cc2nc3ccccc3[nH]2)cc1 ?
rCAG binder-1: 1; Rtt109 Vps75: 10; PRMT1 inh: 0; ALR H2O2 inh: -6; ABHD5-PLIN5 inh: -1; LANA-H2A inh: 4

How did CN1C(=O)C(=O)N2C(=C[C@]3(c4c[nH]c5ccccc45)c4ccccc4N[C@H]23)C1=O do in these assays?
PRMT1 inh: 7

What do the screens show for `COc1cc(CN2CCN(c3ncc(Cc4ccccc4)cn3)CC2)cc(OC)c1`?
rCAG binder-1: 2; PRMT1 inh: 3

What do the screens show for `COc1ccc(Br)c(C(=O)OCC(=O)NC2CCCCCCC2)c1`?
rCAG binder-1: 0; PRMT1 inh: 2; ABHD5-PLIN5 inh: -4

What do the screens show for `O=C(NC(c1ccc(-c2ccccc2)cc1)c1cnccn1)C1CCN(CCCOc2ccccc2)CC1` (stereo not drawn)?
rCAG binder-1: 5; PRMT1 inh: -1; ABHD5-PLIN5 inh: -2

How did CCOC(=O)c1sc(N2C(=O)C(O)=C(C(=O)c3ccco3)C2c2cccc(Cl)c2)nc1C (stereo not drawn) do in these assays?
rCAG binder-1: 74*; Rtt109 Vps75: 14; PRMT1 inh: 5; ABHD5-PLIN5 inh: -19; LANA-H2A inh: -3; rCAG binder conf: 57*; DNA CAG counter: 19*

How did Cc1cc(C)nc(SCC(=O)c2ccc(F)cc2)n1 do in these assays?
rCAG binder-1: -5; Rtt109 Vps75: 2; PRMT1 inh: -1; ALR H2O2 inh: 20; ABHD5-PLIN5 inh: -5; LANA-H2A inh: 1

How did CC1CCN(c2ccc(C(=O)O)cc2NS(=O)(=O)c2ccc(Br)cc2)CC1 do in these assays?
rCAG binder-1: 35*; Rtt109 Vps75: 10; PRMT1 inh: 3; ALR H2O2 inh: 26; ABHD5-PLIN5 inh: -6; LANA-H2A inh: 2; rCAG binder conf: 37*; DNA CAG counter: 11*

How did CN(C)c1cccc(CNC(=O)c2csc([C@H]3C[C@H](O)[C@@H](CO)O3)n2)c1 do in these assays?
rCAG binder-1: 0; PRMT1 inh: 1; ABHD5-PLIN5 inh: -4

What do the screens show for `CCCNC(=O)C1(C)CCCN(CCC(=O)c2ccccc2)C1` (stereo not drawn)?
rCAG binder-1: 1; PRMT1 inh: -1; ABHD5-PLIN5 inh: -7

Results for Cc1ccc(C)c2c1[nH]c1ccc([N+](=O)[O-])cc12 ?
rCAG binder-1: 40*; Rtt109 Vps75: 4; PRMT1 inh: -1; ALR H2O2 inh: -1; ABHD5-PLIN5 inh: 2; LANA-H2A inh: -5; rCAG binder conf: 30; DNA CAG counter: 14*

Results for O=C(NCc1ccccc1)C1(C(=O)C2CC2)CC(c2ccccc2C(F)(F)F)=NO1 (stereo not drawn) ?
rCAG binder-1: -1; PRMT1 inh: -1

Results for Cc1cc(NC(=O)CSc2nnc(COc3ccccc3)n2Cc2ccco2)no1 ?
rCAG binder-1: -3; PRMT1 inh: -2; ALR H2O2 inh: 0; ABHD5-PLIN5 inh: 2; LANA-H2A inh: 0

Results for CN1CCN(c2cc(N3CCN(C(=O)c4ccco4)CC3)c3c4c(onc24)-c2ccccc2C3=O)CC1 ?
Rtt109 Vps75: 5; ALR H2O2 inh: 3; ABHD5-PLIN5 inh: 6; LANA-H2A inh: -4

How did N#Cc1c(-c2ccccc2)cc(-c2ccccc2)nc1SCCC(=O)O do in these assays?
rCAG binder-1: 61*; Rtt109 Vps75: -4; PRMT1 inh: 4; ABHD5-PLIN5 inh: 2; LANA-H2A inh: 3; rCAG binder conf: 66*; DNA CAG counter: 28*; dCAG dye DR: >30

Results for Cc1ccc2nc(N3C(=O)C(O)=C(C(=O)c4ccco4)C3c3ccc(C)o3)sc2c1 (stereo not drawn) ?
rCAG binder-1: 49*; Rtt109 Vps75: 3; PRMT1 inh: 14; ALR H2O2 inh: 89*; ABHD5-PLIN5 inh: -5; LANA-H2A inh: -7; rCAG binder conf: 72*; DNA CAG counter: 33*; dCAG dye DR: 3.8*; dCAG DNA bind: 2*; rCAG binder-2: 0.92*

What do the screens show for `O=C(c1cccc(-c2cccc3nccn23)c1)N1CCOCC1`?
rCAG binder-1: 1; PRMT1 inh: 4; ABHD5-PLIN5 inh: 4

Results for O=C(COc1ccc(Cl)cc1)Nc1cc(NC(=O)COc2ccc(Cl)cc2)cc(C(=O)O)c1 ?
rCAG binder-1: 74*; Rtt109 Vps75: -4; PRMT1 inh: 4; ALR H2O2 inh: 42; ABHD5-PLIN5 inh: 2; LANA-H2A inh: -5; rCAG binder conf: 82*; DNA CAG counter: 48*

Results for Cc1ccc(S(=O)(=O)N2[C@@H](c3ccccc3)C(C(=O)O)=CC[C@H]2c2ccc(Cl)cc2)cc1 ?
rCAG binder-1: 58*; Rtt109 Vps75: -3; PRMT1 inh: 0; ALR H2O2 inh: 4; ABHD5-PLIN5 inh: -5; LANA-H2A inh: 5; rCAG binder conf: 72*; DNA CAG counter: 34*; dCAG dye DR: inactive

How did CC1CCCCN1C(=O)COC(=O)c1cc([N+](=O)[O-])ccc1N (stereo not drawn) do in these assays?
rCAG binder-1: -2; Rtt109 Vps75: 2; PRMT1 inh: -3; ALR H2O2 inh: -1; ABHD5-PLIN5 inh: 8; LANA-H2A inh: 0

What do the screens show for `CC(C)(C)c1ccc(OCC(=O)NNC(=S)NC(=O)c2ccccc2[N+](=O)[O-])c(Br)c1`?
rCAG binder-1: 78*; Rtt109 Vps75: 14; PRMT1 inh: -3; ALR H2O2 inh: 92*; ABHD5-PLIN5 inh: -7; LANA-H2A inh: 4; rCAG binder conf: 85*; DNA CAG counter: 55*
